Several values for one entry are separate records, joined by “and”; a condition that tells them apart may be missing. Equal entries are not always repeated. Inconclusive results are not listed. Activity calls are given as the source filed them. Unless noted, calls come from the whole dose curve; as a rule, active = well fitted curve in the direction sought with a large enough effect in the repeat runs; inconclusive = weak or mixed curves; inactive = no such curve, though single readings can be large; an effect the other way counts as inactive or inconclusive.
Key:
[1] = qHTS assay to identify small molecule antagonists of the estrogen related receptor (ERR) signaling pathway from Tox21 library - cell viability counter screen (AID 1224834); note: nearly all actives have a fitted effect of over 30% in size; note: potency is the fitted concentration of half-maximal effect
In short: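 Viability readout (CellTiter-Fluor fluorescence, 30 min at 37 C) multiplexed with the ERR assay; cells treated 17.5 h at 37 C with compounds delivered in DMSO.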

[2] = qHTS assay to identify small molecule agonists of the constitutive androstane receptor (CAR) signaling pathway - cell viability counter screen (AID 1224836); note: nearly all actives have a fitted effect of over 45% in size; note: potency is the fitted concentration of half-maximal effect
In short: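 Fluorescence from CellTiter-Fluor indicates live cells after 23 h exposure. The human hepatoma line expresses hCAR and a CYP2B6-2.2kb reporter. Incubation medium contains 0.75 uM PK11195 (final).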

[3] = qHTS assay to identify small molecule antagonists of the constitutive androstane receptor (CAR) signaling pathway - cell viability counter screen (AID 1224837); note: nearly all actives have a fitted effect of over 45% in size; note: potency is the fitted concentration of half-maximal effect
In short: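 Fluorescence from CellTiter-Fluor served as the viability signal. Human hepatoma HepG2 cells stably bearing hCAR and CYP2B6-2.2kb received compound plus CITCO (50 nM final) for 23 hr.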

[4] = target: Nuclear receptor subfamily 1 group I member 3 (Homo sapiens) (UniProt Q14994); assay: qHTS assay to identify small molecule antagonists of the constitutive androstane receptor (CAR) signaling pathway (AID 1224838);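 note: HepG2 cells stably expressing hCAR with CYP2B6 luciferase reporter stimulated by CITCO; nearly all actives have a fitted effect of over 40% in size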; note: potency is the fitted concentration of half-maximal effect
In short: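 Quantitative HTS in double-stable HepG2-CYP2B6-hCAR cells. After 4 h plating, cells get compound (15 concentrations) and CITCO at 50 nM final, incubate 24 h at 37 C, then ONE-Glo luminescence is read.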

[5] = target: Nuclear receptor subfamily 1 group I member 3 (Homo sapiens) (UniProt Q14994); assay: qHTS assay to identify small molecule agonists of the constitutive androstane receptor (CAR) signaling pathway (AID 1224839); note: nearly all actives have a fitted effect of over 15% in size; note: potency is the fitted concentration of half-maximal effect;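 for activation: HepG2 cells stably carrying human CAR and a CYP2B6 luciferase reporter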
In short: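 Stable hCAR/CYP2B6-2.2kb HepG2 line in DMEM with 10% FBS; compounds (15 concentrations) and 0.75 uM PK11195 final, 24 h at 37 C/5% CO2, then ONE-Glo luminescence after 30 min.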

[6] = qHTS assay to identify small molecule antagonists of the estrogen related receptor signaling pathway with the pleiotropic PPARgamma coactivator (PGC) from Tox21 10K library - cell viability counter screen (AID 1224840; active = well fitted cell-killing curve with a large enough effect in the repeat runs, not every such curve was filed as active; note: nearly all actives have a fitted effect of over 40% in size; note: potency is the fitted concentration of half-maximal effect)
In short: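 Compounds in DMSO, alongside positive and negative controls, were pinned onto PGC/ERR cells (2,000 per well). Exposure lasted 17.5 hours at 37 C, followed by a 30-minute CellTiter-Fluor incubation and fluorescence reading.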

[7] = qHTS assay to identify small molecule antagonists of the estrogen related receptor signaling pathway with the pleiotropic PPARgamma coactivator (PGC) from Tox21 10K library (AID 1224841; call rule not given here; note: actives are mostly falling curves and most rising ones were filed inactive; nearly all actives have a fitted effect of over 50% in size; note: potency is the fitted concentration of half-maximal effect)
In short: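 Compound exposure ran 18 hours at 37 C in PGC/ERR cells (2,000/well) that had first rested 6 hours in a 37 C/5% CO2 incubator. Luciferase activity was then detected with One-Glo after a 30-minute room-temperature step.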

[8] = qHTS assay to identify small molecule agonists of the estrogen related receptor signaling pathway with the pleiotropic PPARgamma coactivator (PGC) from Tox21 10K library (AID 1224842); note: nearly all actives have a fitted effect of over 15% in size
In short: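 Luminescence from One-Glo (30 min, room temperature) measured after PGC/ERR cells had 18 h at 37 C with pinned compound (23 nL in DMSO). Cells had been seeded at 2,000 per well and pre-incubated 6 h.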

[9] = target: Thyrotropin receptor (Homo sapiens) (UniProt P16473); assay: qHTS assay to identify small molecule agonists of the thyroid stimulating hormone receptor (TSHR) signaling pathway (AID 1224843; calls by dose curve; note: nearly all actives have a fitted effect of over 45% in size; note: potency is the fitted concentration of half-maximal effect)
In short: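 Screening of the Tox21 10K collection used HEK293 cells engineered with TSHR at 800 cells per well. After a 30-min room-temperature compound exposure, HTRF cAMP reagents were added and fluorescence recorded 1 h later.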

[10] = qHTS assay to identify small molecule agonists of the hypoxia (HIF-1) signaling pathway - cell viability counter screen (AID 1224844; calls by dose curve; note: nearly all actives have a fitted effect of over 50% in size; note: potency is the fitted concentration of half-maximal effect)
In short: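 Luminescent ATP content (CellTiter-Glo, 30 min, room temperature) served as the viability measure in HRE-bla ME-180 cells exposed to compounds for 17 hrs in low-serum medium (0.5% dialyzed FBS).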

[11] = qHTS assay to identify small molecule agonists of H2AX (AID 1224845; active = well fitted activation curve with a large enough effect in the signal ratio in the repeat runs, not every such curve was filed as active; the % refers to the signal ratio; note: potency is the fitted concentration of half-maximal effect)
In short: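 Phospho-H2AX Ser139 measured by HTRF (ex 320 nm; em 665 and 620 nm) after 24 hr antibody incubation. Compounds, 15 concentrations, 0.76% DMSO, were applied to CHO-K1 cells for 3hr at 37C before lysis.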

[12] = qHTS assay to identify small molecule agonists of the hypoxia (HIF-1) signaling pathway (AID 1224846; active = well fitted activation curve with a large enough effect in the signal ratio in the repeat runs, not every such curve was filed as active; the % refers to the signal ratio)
In short: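 Measured by blue/green FRET after loading CCF4-AM: beta-lactamase expressed from a hypoxia response element in ME-180 cells. Test agents were delivered in DMSO and left 17 hrs; cells had been plated 5 hrs earlier in low-serum (0.5% dialyzed FBS) medium.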

[13] = qHTS assay to identify small molecule agonists of H2AX - cell viability counter screen (AID 1224847; calls by dose curve; note: nearly all actives have a fitted effect of over 30% in size; note: potency is the fitted concentration of half-maximal effect)
In short: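 Viability of CHO-K1 (wild type) cells after 3 hr compound exposure was measured by CellTiter-Glo luminescence.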

[14] = qHTS assay to identify small molecule agonists of the estrogen related receptor (ERR) signaling pathway from Tox21 library (AID 1224849; calls by dose curve; note: nearly all actives have a fitted effect of over 15% in size); details: ERR reporter cell line, ONE-Glo luciferase, 18 h; at 92.4 µM (top of the series) unless noted
In short: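 We plated ERR reporter cells, waited 6 h, added compounds in DMSO by pin tool and incubated them 18 h at 37 C. ONE-Glo was then added and luminescence read after 30 min.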

[15] = qHTS RealTime-Glo MT Cell Viability Assay in HepG2 cells - 24 hour (AID 1224867); note: nearly all actives have a fitted effect of over 50% in size; note: potency is the fitted concentration of half-maximal effect
In short: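 qHTS, HepG2, 600 cells/well, RealTime-Glo (NanoLuc + prosubstrate) added with cells; 5 h preincubation; DMSO compound addition; 37 C; luminescence at 0/8/16/24/32/40 h.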

[16] = qHTS RealTime-Glo MT Cell Viability Assay in HepG2 cells - 40 hour (AID 1224870); note: nearly all actives have a fitted effect of over 50% in size; note: potency is the fitted concentration of half-maximal effect
In short: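 Real-time viability: cells seeded at 600 per well together with NanoLuc and cell-permeant prosubstrate, compounds added after 5 h incubation. Luminescence tracked at 0, 8, 16, 24, 32 and 40 h of exposure.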

[17] = qHTS assay to identify small molecule antagonists of the estrogen related receptor (ERR) signaling pathway from Tox21 library (AID 1224848); note: nearly all actives have a fitted effect of over 50% in size; note: potency is the fitted concentration of half-maximal effect
In short: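 Antagonist-mode screen of the Tox21 10K library in an NTP-provided ERR reporter cell line; 18 h compound exposure at 37 C, luminescence measured with ONE-Glo.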

[18] = qHTS RealTime-Glo MT Cell Viability Assay in HEK293 cells - 32 hour (AID 1224868); note: nearly all actives have a fitted effect of over 50% in size; note: potency is the fitted concentration of half-maximal effect
In short: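 Assay medium contained NanoLuc luciferase plus cell-permeant prosubstrate, added with HEK293 cells at 600 cells/well. After 5 h at 37 C/5% CO2 compounds were added; plates stayed at 37 C for 40 h with serial luminescence reads.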

[19] = A CellTox Green Cytotoxicity Assay to monitor cytotoxicity in HEK293 cells - 0 hour (AID 1224869); note: nearly all actives have a fitted effect of over 50% in size
In short: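 Each value comes from one timepoint of a single continuous run in which HEK293 cells with CellTox Green were exposed to compound for up to 40 h at 37 C, dye fluorescence rising with cell death.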

[20] = target: Luciferin 4-monooxygenase (Photinus pyralis) (UniProt P08659); assay: qHTS assay to identify small molecule inhibitors of firefly luciferase (AID 1224835); note: nearly all actives have a fitted effect of over 25% in size
In short: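 Inhibition of purified Photinus luciferase is measured by luminescence. Substrate levels (D-luciferin, ATP) sit at their KM values. Each compound is tested in a concentration series.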
% is set by controls: 0 for no effect and ±100 for the full control effect.

Chain of Thyrotropin receptor (Homo sapiens) (P16473 whole entry, looked up): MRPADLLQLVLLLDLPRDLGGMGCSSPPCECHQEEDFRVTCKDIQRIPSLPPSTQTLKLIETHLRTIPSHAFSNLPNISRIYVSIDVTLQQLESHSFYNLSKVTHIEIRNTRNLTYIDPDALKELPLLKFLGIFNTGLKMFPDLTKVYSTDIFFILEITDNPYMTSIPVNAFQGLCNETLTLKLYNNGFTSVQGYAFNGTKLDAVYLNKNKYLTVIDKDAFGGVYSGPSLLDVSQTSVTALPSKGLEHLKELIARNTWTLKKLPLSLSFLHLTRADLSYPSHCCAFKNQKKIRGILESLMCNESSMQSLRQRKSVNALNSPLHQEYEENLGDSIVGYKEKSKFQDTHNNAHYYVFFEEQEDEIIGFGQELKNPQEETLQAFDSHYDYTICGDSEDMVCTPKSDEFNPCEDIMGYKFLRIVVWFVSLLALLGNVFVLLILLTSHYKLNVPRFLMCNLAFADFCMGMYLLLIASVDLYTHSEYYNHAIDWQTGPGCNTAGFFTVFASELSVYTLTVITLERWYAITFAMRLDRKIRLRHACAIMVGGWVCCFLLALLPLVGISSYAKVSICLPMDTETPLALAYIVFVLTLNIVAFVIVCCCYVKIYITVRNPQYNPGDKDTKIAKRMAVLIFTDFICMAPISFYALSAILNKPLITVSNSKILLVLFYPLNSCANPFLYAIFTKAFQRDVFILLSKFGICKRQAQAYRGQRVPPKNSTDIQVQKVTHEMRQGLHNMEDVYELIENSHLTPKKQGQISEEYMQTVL
Chain of Nuclear receptor subfamily 1 group I member 3 (Homo sapiens) (Q14994 whole entry, looked up): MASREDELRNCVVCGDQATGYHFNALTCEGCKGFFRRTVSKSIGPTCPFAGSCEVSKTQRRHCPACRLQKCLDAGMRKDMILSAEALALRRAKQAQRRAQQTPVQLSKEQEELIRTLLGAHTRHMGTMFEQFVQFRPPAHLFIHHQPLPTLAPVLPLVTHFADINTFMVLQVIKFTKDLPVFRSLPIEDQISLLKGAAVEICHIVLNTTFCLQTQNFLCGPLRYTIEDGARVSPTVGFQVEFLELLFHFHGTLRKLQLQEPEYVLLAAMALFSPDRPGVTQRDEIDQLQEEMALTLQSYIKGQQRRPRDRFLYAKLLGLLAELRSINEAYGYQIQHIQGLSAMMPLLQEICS
Chain of Luciferin 4-monooxygenase (Photinus pyralis) (P08659 whole entry, looked up): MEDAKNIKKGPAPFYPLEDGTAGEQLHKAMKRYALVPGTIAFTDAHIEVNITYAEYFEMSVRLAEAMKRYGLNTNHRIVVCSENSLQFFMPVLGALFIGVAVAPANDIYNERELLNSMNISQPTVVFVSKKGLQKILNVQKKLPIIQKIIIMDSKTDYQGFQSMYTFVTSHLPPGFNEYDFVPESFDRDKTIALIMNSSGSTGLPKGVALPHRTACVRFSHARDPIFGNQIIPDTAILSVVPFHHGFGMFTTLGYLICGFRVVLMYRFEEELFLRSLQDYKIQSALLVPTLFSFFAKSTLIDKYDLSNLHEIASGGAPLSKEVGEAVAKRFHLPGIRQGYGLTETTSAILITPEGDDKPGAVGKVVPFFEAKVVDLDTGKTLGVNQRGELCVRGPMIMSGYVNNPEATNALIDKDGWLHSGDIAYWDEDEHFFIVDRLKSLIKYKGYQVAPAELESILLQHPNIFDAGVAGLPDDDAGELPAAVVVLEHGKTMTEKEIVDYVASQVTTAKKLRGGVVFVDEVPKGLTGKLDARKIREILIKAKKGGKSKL

Oc1ccc2c(c1)-c1ccccc1C2
active: Potency [5] 54.5 µM
inactive: Potency [1] | Potency [2] | Potency [3] | Potency [4] | Potency [6] | Potency [7] | Potency [8] | Potency [9] | Potency [10] | Potency [11] | Potency [12] | Potency [13] | activity change, positive = activation [14] -22% | Potency [15] | Potency [16]

CCCCCCCCCCCCCCCCCC[N+](C)(C)Cc1ccccc1
inactive: Potency [5] | Potency [8] | Potency [11] | activity change, positive = activation [14] -81% | Potency [19]
active: Potency [1] 49 µM | Potency [2] 55 µM | Potency [3] 55 µM | Potency [4] 49 µM | Potency [6] 55 µM | Potency [7] 30.9 µM | Potency [9] 55 µM | Potency [10] 24.8 µM | Potency [17] 19.5 µM | Potency [15] 49.5 µM | Potency [18] 2.78 µM | Potency [16] 22.1 µM

C[C@@H](NCCCc1cccc(C(F)(F)F)c1)c1cccc2ccccc12
inactive: Potency [20] | Potency [5] | Potency [7] | Potency [8] | Potency [9] | activity change, positive = activation [14] -58.9% [at 42.5 µM] | Potency [19]
active: Potency [1] 29.8 µM | Potency [10] 23.9 µM | Potency [11] 49.2 µM | Potency [17] 26.6 µM | Potency [15] 16.9 µM | Potency [18] 23.9 µM | Potency [16] 15.1 µM

Oc1ccc2cc(SSc3ccc4cc(O)ccc4c3)ccc2c1
inactive: Potency [2] | Potency [3] | Potency [4] | Potency [8] | Potency [9] | Potency [10] | Potency [12] | activity change, positive = activation [14] -64.5% and -58.9% | Potency [15] | Potency [19] | Potency [16]
active: Potency [1] 61.1 µM | Potency [7] 48.6 µM and 43.3 µM | Potency [13] 89.9 µM | Potency [17] 61.2 µM and 54.5 µM

CCCCCCCCCCn1cc[n+](CCCCCCCCCC)c1C
inactive: Potency [5] | Potency [8] | activity change, positive = activation [14] -74.4% | Potency [19]
active: Potency [1] 27.3 µM | Potency [2] 30.7 µM | Potency [3] 54.5 µM | Potency [4] 30.7 µM | Potency [7] 27.3 µM | Potency [13] 10.1 µM | Potency [17] 2.17 µM | Potency [15] 19.5 µM | Potency [18] 1.38 µM | Potency [16] 19.5 µM

Cc1onc(-c2c(Cl)cccc2Cl)c1C(=O)N[C@@H]1C(=O)N2[C@@H]1SC(C)(C)[C@@H]2C(=O)O
inactive: Potency [1] | Potency [2] | Potency [3] | Potency [4] | Potency [5] | Potency [6] | Potency [7] | Potency [8] | Potency [9] | Potency [10] | Potency [11] | Potency [13] | Potency [17] | activity change, positive = activation [14] -4.23% [at 42.5 µM] | Potency [18] | Potency [16]

Source: PubChem BioAssay (Tox21)
